FBW7 act: FBW7 E3 ligase activators, primary screen, biochemical, AlphaScreen, human; F-box/WD repeat-containing protein 7 (Homo sapiens), Q969H0; AlphaScreen FBW7–phospho-cyclin E peptide binding, activator screen; normalized activity (activation), % at 26.1 µM; actives 0.13% (n = 650,000); in the data active = normalized activity above about 1.9%;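 also: purified mutant Fbw7 with reduced substrate affinity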
TEAD-YAP inh: TEAD-YAP interaction inhibition, primary screen, TEAD-YAP interaction inhibitor project, luminescence, HEK-TIYL cells | TEAD-Gal4/YAP UAS-luciferase luminescence | inhibition, % at 9.12 µM | actives 1.4% (n = 640,000) | AID 1259422, 2018; in the data active = inhibition above about 32%;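 also: 0% = median of test compound wells and 100% = reference inhibitor wells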
MITF inh: MITF inhibitors, primary screen, biochemical, AlphaScreen, human; AID 1259374, 2018; actives 0.91% (n = 650,000); inhibition, % at 2.6 µM; AlphaScreen MITF homodimerization, bead proximity signal; Microphthalmia-associated transcription factor (Homo sapiens), O75030; in the data active = inhibition above about 50%;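 also: 0% = vehicle wells with protein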
Target sequence (O75030 whole entry, looked up): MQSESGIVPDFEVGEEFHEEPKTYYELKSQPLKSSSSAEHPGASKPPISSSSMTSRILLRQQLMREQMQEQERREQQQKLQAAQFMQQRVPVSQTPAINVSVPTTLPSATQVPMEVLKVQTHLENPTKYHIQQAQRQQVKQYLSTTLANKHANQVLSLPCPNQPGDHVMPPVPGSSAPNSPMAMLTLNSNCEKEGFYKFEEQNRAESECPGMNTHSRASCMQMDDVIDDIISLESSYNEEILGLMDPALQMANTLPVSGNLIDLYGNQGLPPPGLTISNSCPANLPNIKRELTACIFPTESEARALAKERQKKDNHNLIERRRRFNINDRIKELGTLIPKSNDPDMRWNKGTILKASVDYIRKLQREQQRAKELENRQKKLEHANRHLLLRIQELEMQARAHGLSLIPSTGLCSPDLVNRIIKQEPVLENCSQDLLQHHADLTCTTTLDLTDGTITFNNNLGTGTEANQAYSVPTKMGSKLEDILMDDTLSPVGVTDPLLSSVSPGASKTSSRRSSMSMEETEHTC
GPR151 activ: activators of human GPR151, primary screen, cell-based, PathHunter beta-arrestin, luminescence; activation, % at 11.2 µM; PathHunter beta-arrestin GPR151 cells; G-protein coupled receptor 151 (Homo sapiens), Q8TDV0; actives 1% (n = 650,000); in the data active = activation above about 4.9%;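 also: 0% = median of compound wells and 100% = cells with positive control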
GPR151 conf act: GPR151 activators, triplicate retest, confirmation, cell-based, PathHunter beta-arrestin, luminescence; shares compounds with GPR151 activ; GPR151 PathHunter beta-arrestin cells, 90 min; % of EA-reagent control over plate median; activation, % at 11.2 µM; 6,700 tested, under 10 active; AID 1508609, 2020;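 active = mean percent activation across replicates above the confirmation screen cutoff of 4.91%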
GPR119 ag: GPR119 activators in beta-arrestin cells, counter-screen for GPR151 activator project, cell-based, PathHunter beta-arrestin, luminescence, triplicate; 90 min; 0 = compound-well median, 100 = enzyme-acceptor control; actives 0.3% (n = 6,700); activation, % at 11.2 µM; shares compounds with GPR151 activ;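 active = mean percent activation in the counterscreen above 29.09%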;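 also: counterscreen on off-target GPR119 to flag nonselective hits from the GPR151 activator screen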
* = called active by the depositor; nt = no result given. An excerpt weighted towards active compounds, which were near 3.5% of everything screened.

SMILES	FBW7 act	TEAD-YAP inh	MITF inh	GPR151 activ	GPR151 conf act	GPR119 ag
O=C(CCc1nnc(CCCc2ccccc2)o1)NCC[C@@H]1C[C@@H]2C=C[C@H]1C2	-0.1	-64.2	-6.6	-1.9	nt	nt
Cc1cc(C(=O)COc2ncnc3sccc23)c(C)n1CC1COc2ccccc2O1 (stereo not drawn)	0.0	5.0	13.6	-0.8	nt	nt
Cc1ccc(C(=O)Nc2ccc3oc(-c4ccncc4)nc3c2)cc1C	0.1	0.2	-2.3	4.9*	1.0	16.0
CC(=O)c1ccc(N2CCN(C(=S)NCC3CCCO3)CC2)cc1 (stereo not drawn)	0.0	-2.2	5.9	1.3	nt	nt
CCOCCn1ccc2c(OCC(=O)Nc3ccc(F)cc3F)cccc2c1=O	0.0	4.1	6.4	1.7	nt	nt
Cc1noc(C)c1CN1C(=O)NC(C)(c2ccc3c(c2)OCCO3)C1=O (stereo not drawn)	-0.2	-0.4	-4.6	-0.6	nt	nt
c1ccc(C2=NCCCO2)cc1	0.0	8.7	-21.7	10.4*	0.6	-6.4
Cc1ccc(C(=O)NNC2=NCCC2)cc1	0.5	-6.4	-0.6	5.6*	0.4	6.0
Cc1ccc(C2=Nc3ccccc3N=C(C(F)(F)F)C2)cc1	-0.3	-47.2	0.0	-1.0	nt	nt
Oc1ccc(CCNc2nc(Nc3ccc(-n4ccnc4)cc3)nc3c2ncn3-c2ccccc2)cc1	0.1	16.1	2.7	0.3	nt	nt
COCCCNCCn1cnc2c(N)ncnc21	-0.1	3.3	-7.0	7.2*	-1.0	-1.6
COc1ccccc1NC(=O)c1sc(NC(=O)c2cccs2)c(C#N)c1C	0.8	13.2	6.0	-0.6	nt	nt
Cc1ccc(F)c(CN2CCN3C(=O)[C@@H]4CCCN4C(=O)[C@H]3C2)c1	0.9	-0.7	16.1	-1.3	nt	nt
COc1cc(C(=O)Nc2ccc3oc(-c4ccc(I)cc4)nc3c2)cc(OC)c1OC	0.1	-4.4	7.2	20.9*	0.0	4.3
Cc1ccc(S(=O)(=O)Nc2ccc3c(c2)OCCOCCOCCOCCOCCO3)cc1	-0.1	-9.3	-1.2	5.2*	-0.9	-8.5
COc1cccc(NC(=O)Cc2c(C(=O)O)[nH]c3ccc(Cl)cc23)c1	-0.1	8.8	20.4	0.4	nt	nt
O=C(Cn1cnc2sc3c(c2c1=O)CCCC3)NCC1CCCO1 (stereo not drawn)	-0.1	0.3	-6.1	-2.0	nt	nt
COc1cc(OC)c(CN2CCc3nnc(C4CCCO4)n3CC2)c(OC)c1 (stereo not drawn)	0.0	-12.1	-5.5	5.3*	-0.4	3.8
CCOCCCNC(=O)/C(C#N)=C/c1c(Oc2ccc(C)cc2)nc2c(C)cccn2c1=O	-0.1	18.5	10.2	-0.4	nt	nt
O=C1CCCN1CCn1cnc2c(NCCOc3ccccc3)nc(N3CCc4ccccc4C3)nc21	-0.1	9.6	0.2	15.2*	1.6	-8.5
CCOC(=O)N1CCN(c2c(NCCN3CCCC3)c(=O)c2=O)CC1	-0.1	-6.4	1.1	5.5*	1.4	9.7
CCCCNCCOc1cc(C)ccc1C	0.0	4.8	14.0	-0.7	nt	nt
CCCCCCSc1nc2sc3c(c2c(=O)n1-c1ccc(C)cc1)CC(C)(C)OC3	0.1	1.4	10.4	0.6	nt	nt
COc1cc(/C=N/NC(=O)Cn2nnc(-c3ccccc3)n2)cc2sc(=O)oc12	0.0	9.0	5.1	8.0*	-0.1	4.4
S=C(NCCc1ccccc1)NCC(c1cccnc1)N1CCOCC1 (stereo not drawn)	-0.1	2.5	-3.8	9.3*	0.8	8.8
SMILES	FBW7 act	TEAD-YAP inh	MITF inh	GPR151 activ	GPR151 conf act	GPR119 ag
CC[C@@H]1NC(=O)[C@@H]2C[C@H](NC(=O)c3cccc(F)c3F)CN2C1=O	0.3	8.9	5.8	9.7*	0.1	5.0
CC(C)c1c(C(=O)Nc2ccccc2)c(-c2ccccc2)c(-c2ccc(F)cc2)n1CC[C@@H](O)C[C@@H](O)CC(=O)O	0.1	nt	-4.2	5.2*	-0.2	-14.5
O=[N+]([O-])c1cc(NC2OC(CO)C(O)C(O)C2O)ccc1Cl (stereo not drawn)	0.3	-14.9	-1.7	1.9	nt	nt
O=C(Cn1ncn2nc(-c3cccs3)cc2c1=O)NC1CCN(Cc2ccccc2)CC1	-0.1	-5.6	-3.8	12.9*	1.0	-5.9
CCOc1cccc(CN2CCC(C(=O)NCc3ccccn3)CC2)c1O	-0.1	8.1	53.6*	8.7*	-1.0	-2.6
Clc1ccc(-c2cn3nc4c(nc3n2)CCCC4)cc1	-0.1	-20.0	-1.7	-1.9	nt	nt
O=C(c1cc(-c2ccccc2)nc2ccccc12)N1CCN(c2ccccc2)CC1	-0.1	6.9	-5.3	0.4	nt	nt
CC(=O)C1=NN(c2cccc(Cl)c2C)C2C(=O)N(c3ccc(C)cc3)C(=O)C12 (stereo not drawn)	0.6	18.1	21.4	1.9	nt	nt
O=C(Cn1c(=O)n(Cc2ccccc2)c(=O)c2ccccc21)NCc1ccccc1	-0.1	14.1	17.8	0.8	nt	nt
O=C1NCC2=C1C(c1ccc(Br)cc1)Nc1ccccc1N2 (stereo not drawn)	-0.1	4.8	8.2	5.5*	0.1	11.4
COc1ccc(C(=O)NCCOc2ccccc2OC)cc1OC	0.2	4.1	-1.1	-1.5	nt	nt
Cn1ccc2cc(-c3cc(C(=O)NC4CC4)ccn3)ccc21	0.0	10.3	12.1	22.0*	0.3	0.4
Cc1cc(C)nc(SCC(=O)Nn2cnnc2)n1	0.2	2.0	-19.2	7.1*	-0.2	-12.7
CCCOc1ccc(/C=C2/SC(N3CCN(C(C)=O)CC3)=NC2=O)cc1	-0.1	1.1	-8.7	-0.8	nt	nt
c1ccc(-c2nc(C34CC5CCC(CC(C5)C3)C4)cs2)cc1	-0.1	-9.5	-8.6	-0.8	nt	nt
Cc1cnn(-c2cc(N/N=C/c3ccc(O)cc3O)ncn2)c1	-0.5	11.0	35.9	0.4	nt	nt
C[C@H]1O[C@@H](O[C@H]2[C@@H](O)C[C@H](O[C@H]3[C@@H](O)C[C@H](O[C@H]4CCC5(C)[C@H](CC[C@@H]6[C@@H]5C[C@@H](O)C5(C)C(C7=CC(=O)OC7)CCC65O)C4)O[C@@H]3C)O[C@@H]2C)C[C@H](O)[C@@H]1O (stereo partly drawn)	0.2	nt	-7.0	5.0*	-0.4	98.4*
CCCN(CCC)CCCNC(=O)CSc1cc(=O)n(CC)c2ccccc12	0.3	1.4	17.9	-0.1	nt	nt
CC1(C)C(=O)NC2CCCCC2N1C(=O)CCl (stereo not drawn)	0.9	9.0	9.6	5.3*	-0.2	-1.6
CCN(CC)c1ccc(/C=N/N2C(=O)c3ccccc3C2=O)c(O)c1	0.2	3.8	-71.6	8.3*	-0.3	2.2

Screening results deposited in PubChem by The Scripps Research Institute Molecular Screening Center.
